Bioassay records deposited in PubChem by National Center for Advancing Translational Sciences (NCATS).
This is one part of a sample in which hits are shown more often than they occur.
RE007 growth inh – qHTS Assay for Inhibitors of the HIV-1 protein Vpr. S. pombe RE007 Vpr strain, BacTiter-Glo ATP luminescence, 24 h. Potency, µM (doses to about 92.2 µM), hits mostly inhibitors. actives 0.21% (n = 360,000); active = well fitted falling curve with a large enough effect; inconclusive = small, poorly fitted or top-dose-only effect; inactive = no such curve, though single readings can be large or run the other way; also: nearly all actives have a fitted effect of over 50% in size
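Fission yeast RE007 carrying one integrated HIV-1 vpr copy, seeded at OD 0.01 in PMG+AL medium with 23 nL pinned compound. Grown 24 h at 30 degrees; viability read by BacTiter-Glo luminescence after 5 min.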
LmPK inhibitor – qHTS Assay for Inhibitors of Leishmania Mexicana Pyruvate Kinase (LmPK). actives 0.37% (n = 290,000). purified LmPK, Kinase-Glo ATP luminescence, 1 h. Q27686. AID 1721, 2009. Potency, µM (doses to about 57.5 µM), actives largely listed as inhibitors
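In 50 mM imidazole pH 7.2 with 7 mM MgCl2, LmPK (0.1 nM) turned over PEP (0.5 mM) and ADP (0.1 mM) for 1 h at room temperature. Luciferase read-out of ATP.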
CHX counter – Cycloheximide Counterscreen for Small Molecule Inhibitors of Shiga Toxin; max response, %; cell reporter, cycloheximide protein synthesis inhibition counterscreen; actives 12% (n = 300,000); in the data active = max response mostly above about 13%, no sharp cut-off; inactive = mostly below about 14%; also: read at 38.3 µM for the half of the compounds with a filed dose
Tb PYK inh – qHTS of Trypanosoma Brucei Inhibitors | pyruvate kinase (Trypanosoma brucei), Q57TT1 | TbPYK enzyme, Kinase-Glo Plus ATP luminescence, 45 min | Potency, µM (doses to about 76.8 µM), actives largely listed as inhibitors | actives 0.12% (n = 410,000) | AID 624173, 2012; also: nearly all actives have a fitted effect of over 50% in size
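In this concentration-response screen, enzyme-free wells defined baseline while DMSO plates tracked drift. Each reaction combined TbPYK, substrate, compound and 130 uM ADP for 45 min at room temperature. Kinase-Glo Plus luminescence gave the signal.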
Giardia FBPA inh-1 – qHTS Assay for Inhibitors of Fructose-1,6-bisphosphate Aldolase from Giardia Lamblia | purified Giardia FBPA | Potency, µM (top dose mostly 59.6 µM), usual class: inhibitors | actives 0.71% (n = 290,000); also: nearly all actives have a fitted effect of over 55% in size
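40 nM FBPA preincubated 10 min at RT with compound (up to 57.5 uM final), then substrate plus GAPDH/TPI/NAD/arsenate coupling and diaphorase/resazurin added. Fluorescence read after 20 min at RT, 525/598 nm.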
Shiga inhibitor – A qHTS for Small Molecule Inhibitors of Shiga Toxin; Vero cells, Shiga toxin protein synthesis inhibition reporter; AID 2315, 2010; inhibition, % at 38.7 µM; actives 9.2% (n = 290,000); in the data active = inhibition mostly above about 28%, no sharp cut-off; inactive = mostly below about 43%
Giardia growth – qHTS Assay for Inhibitors of Fructose-1,6-bisphosphate Aldolase from Giardia Lamblia: Giardia lamblia growth inhibition | shares compounds with Giardia FBPA inh-1 | Giardia lamblia trophozoite growth inhibition | Potency, µM (series often up to 57.5 µM), actives largely listed as inhibitors | actives 5% (n = 1,500);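 also: trophozoites exposed to compound for 48 h at 37 °C; nearly all actives have a fitted effect of over 70% in size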
Mammal cell tox – qHTS Assay for Inhibitors of Fructose-1,6-bisphosphate Aldolase from Giardia Lamblia: Mammalian cellular toxicity | actives 4% (n = 1,500) | mammalian cell viability counter-screen, qHTS | shares compounds with Giardia FBPA inh-1 | Potency, µM (top dose mostly 57.5 µM), hits mostly inhibitors;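 also: Chinese hamster ovary cells used as mammalian cytotoxicity surrogate; viability measured as cellular ATP by luminescence; compound exposure lasted 48 h before reading; nearly all actives have a fitted effect of over 60% in size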
Giardia FBPA inh-2 – qHTS Assay for Inhibitors of Fructose-1,6-bisphosphate Aldolase from Giardia Lamblia: Primary screen confirmation | shares compounds with Giardia FBPA inh-1 | purified Giardia aldolase enzyme activity, qHTS | Potency, µM (highest dose often 57.5 µM), usual class: inhibitors | actives 5% (n = 1,500) | AID 2787, 2010; also: nearly all actives have a fitted effect of over 45% in size
Rabbit FBPA inh – qHTS Assay for Inhibitors of Fructose-1,6-bisphosphate Aldolase from Giardia Lamblia: Rabbit FBPA Selectivity | shares compounds with Giardia FBPA inh-1 | AID 2794, 2010 | actives 4% (n = 1,500) | Rabbit muscle FBPA enzyme inhibition, selectivity counter-screen | Potency, µM (top dose mostly 57.5 µM), hits mostly inhibitors; also: nearly all actives have a fitted effect of over 60% in size
Target sequence (P00883 whole entry, looked up): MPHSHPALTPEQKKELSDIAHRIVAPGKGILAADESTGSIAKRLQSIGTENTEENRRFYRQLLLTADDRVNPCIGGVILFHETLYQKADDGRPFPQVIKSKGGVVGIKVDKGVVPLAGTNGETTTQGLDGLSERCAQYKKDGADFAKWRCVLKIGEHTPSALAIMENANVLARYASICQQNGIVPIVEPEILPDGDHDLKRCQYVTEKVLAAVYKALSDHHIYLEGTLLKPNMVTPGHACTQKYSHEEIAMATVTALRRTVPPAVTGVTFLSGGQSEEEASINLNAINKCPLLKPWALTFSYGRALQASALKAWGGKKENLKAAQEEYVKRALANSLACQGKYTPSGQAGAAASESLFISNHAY
GAPDH coupling – qHTS Assay for Inhibitors of Fructose-1,6-bisphosphate Aldolase from Giardia Lamblia: Coupling assay counterscreen confirmation; Potency, µM (titrated, usually from 57.5 µM), actives largely listed as inhibitors; GAPDH coupling enzyme counterscreen, biochemical, qHTS; shares compounds with Giardia FBPA inh-1; actives 6% (n = 1,500); also: nearly all actives have a fitted effect of over 55% in size
A number is an active result; . = inactive; ? = inconclusive; / = no result shown; [ ] = another dose, or the depositor's remark. Unless noted, calls follow the shape of the dose curve; as a rule, active = well fitted curve in the direction sought with a large enough effect; inconclusive = small, poorly fitted or top-dose-only effect, or another doubt; inactive = no such curve, though single readings can be large; an effect the other way counts as inactive or inconclusive.

SMILES	RE007 growth inh	LmPK inhibitor	CHX counter	Tb PYK inh	Giardia FBPA inh-1	Shiga inhibitor	Giardia growth	Mammal cell tox	Giardia FBPA inh-2	Rabbit FBPA inh	GAPDH coupling
COc1cccc(NC(=O)c2c(-c3ccc(C)cc3)nnc3ccccc23)c1	/	/	/	.[15.4 µM]	/	/	/	/	/	/	/
CCN(CC)c1ccc2c(C)c(Cl)c(=O)oc2c1	.	.	.	.	17.7µM	.	.	.	.	.	.
CCc1c(O)nc(SC2CC(=O)N(c3ccc(F)c(Cl)c3)C2=O)[nH]c1=O (stereo not given)	.	.	.	.	3.2µM	.	.	.	?	.	.
O=C(O)c1ccc(/C=N/Nc2ccc(Cl)nn2)cc1	.	.	.	.	25µM	.	?	.	.	.	?
Nc1nc2c(s1)CCc1c-2cnn1-c1ccccc1	/	14µM	46	?	0.4µM	151	?	?	13µM	14µM	13µM
c1ccc(-c2ccccc2OCCOCCN2CCc3ccccc3C2)cc1	.	.	.	.	.	.	/	/	/	/	/
CCNc1ncc2nc(CCc3ccccc3)c(=O)n(C3CC3)c2n1	/	/	/	/	.	/	/	/	/	/	/
O=C(Nc1nc(COc2ccccc2)cs1)C12CC3CC(CC(C3)C1)C2	.	.	.	.	.	.	/	/	/	/	/
O=C1O/C(=C/Br)CCC1c1cccc2ccccc12 (stereo not given)	/	/	/	/	.	/	/	/	/	/	/
CC(=O)Nc1ccc(S(=O)(=O)N2CCN(Cc3cccc([N+](=O)[O-])c3)CC2)cc1	.	.	.	.	18µM	.	.	.	.	.	.
CC(=O)N/N=C/c1c(C)[nH]n(-c2ccccc2)c1=O	.	.	.	.	16µM	.	.[10.4 µM]	.	.	.	.
O=C(COc1ccc(Cl)cc1)N(Cc1ccccc1)c1ccccn1	.	.	.	.	.	.	/	/	/	/	/
CCC(NC(=O)NNC(N)=S)(C(F)(F)F)C(F)(F)F	.	.	.	.	19.9µM	.	.	.	.	.	.
CC(C)Cn1nc(NC(=O)c2cccc(Cl)c2)c2cc3ccccc3nc21	/	/	/	.	/	/	/	/	/	/	/
O=C(Nc1ccc2c(c1)OCCO2)c1ccccc1Cl	.	/	/	.	/	/	/	/	/	/	/
CN1CCC(NCCC(c2ccc(F)cc2)c2ccc(Cl)cc2)CC1 (stereo not given)	.	.	.	.	14µM	.	?	20µM	.	.	.
Cc1cc(C)c2c(NC(=S)NC(=O)c3ccccc3)nn(C)c2n1	.	.	.	.	18µM	.	.[10.4 µM]	.	.	.	.
COc1ccc(NC(C)=O)cc1NC(C)c1nc2sc(C)c(C)c2c(=O)[nH]1 (stereo not given)	.	.	.	.	8.9µM	.	.[10.4 µM]	.	?	?	?
Cc1ccc(CSc2c(C)cnc3c2c(=O)n(C)c(=O)n3C)cc1	/	/	/	.	/	/	/	/	/	/	/
